From PubChem
Only some compounds are listed: those with a hit (about 7.2% of all), similar ones and a draw of the others.
SNCA expr inhib = reduces expression of the alpha-synuclein gene; Potency, µM (top dose mostly 57.2 µM), without a hit: at the top dose activity change, negative = inhibition, actives largely listed as inhibitors; 0.17% of 140,000 active; HEK-293 SNCA-luciferase knock-in, luminescence, 24 h; AID 1671194;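 note: plate controls were DMSO cells for no effect and cell-free wells for full effect; nearly all actives have a fitted effect of over 45% in size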
3T3 cytotox = NIH 3T3 cell cytotoxicity | Potency, µM (series often up to 96.7 µM), without a hit: at the highest dose activity change, negative = cytotoxicity, actives largely listed as inhibitors | NIH 3T3 viability, CellTiter-Glo ATP luminescence, 48-72 h | 4.3% of 94,000 active; note: nearly all actives have a fitted effect of over 55% in size
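Luminescent ATP readout (CellTiter-Glo, 10 min RT) after 48 or 72 hr compound exposure of NIH 3T3 cells seeded at 400 cells/well in 1536-well format; quantitative HTS.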
SNCA viab count = counter-screen for SNCA expression inhibitors: cell viability; HEK-293-SNCA-luc viability, GF-AFC fluorescence, 24 h; Potency, µM (titrated, usually from 57.1 µM), for inactives: at the top dose activity change, negative = cytotoxicity, hits mostly cytotoxic; 0.12% of 150,000 active;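 note: 0% = DMSO-treated cells and -100% = medium-only wells without cells; nearly all actives have a fitted effect of over 30% in size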
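HEK-293-SNCA-luc cells (1500/well) plated 24 h, then exposed 24 h to a dilution series; GF-AFC added 30 min at 37C, fluorescence 405/540 nm; normalised to medium-only and DMSO wells, Hill fit.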
hNpr1 antagonist = antagonists of human natriuretic peptide receptor Npr1; HEK293 hNpr1 GloSensor cGMP, ANP-stimulated luminescence; Potency, µM (highest dose often 46.3 µM), for the others: top-dose activity change, negative = inhibition, most hits filed as inhibitors; 1.6% of 76,000 active; AID 1347048; P16066; calls by dose curve; note: nearly all actives have a fitted effect of over 60% in size
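HEK293 cells stably expressing human Npr1 and cGMP GloSensor pGS-40F, loaded 2 h with 2% GloSensor reagent, given compound 30 min at room temperature. Luminescence read before and 20 min after 0.1 nM hNppA.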
Luciferase inh = blocks purified firefly luciferase enzyme activity. P08659. purified P. pyralis luciferase, luminescence, biochemical. Potency, µM (doses to about 115 µM), actives largely listed as inhibitors. 2.5% of 76,000 active; note: nearly all actives have a fitted effect of over 65% in size
Target sequence (P08659 whole entry, looked up): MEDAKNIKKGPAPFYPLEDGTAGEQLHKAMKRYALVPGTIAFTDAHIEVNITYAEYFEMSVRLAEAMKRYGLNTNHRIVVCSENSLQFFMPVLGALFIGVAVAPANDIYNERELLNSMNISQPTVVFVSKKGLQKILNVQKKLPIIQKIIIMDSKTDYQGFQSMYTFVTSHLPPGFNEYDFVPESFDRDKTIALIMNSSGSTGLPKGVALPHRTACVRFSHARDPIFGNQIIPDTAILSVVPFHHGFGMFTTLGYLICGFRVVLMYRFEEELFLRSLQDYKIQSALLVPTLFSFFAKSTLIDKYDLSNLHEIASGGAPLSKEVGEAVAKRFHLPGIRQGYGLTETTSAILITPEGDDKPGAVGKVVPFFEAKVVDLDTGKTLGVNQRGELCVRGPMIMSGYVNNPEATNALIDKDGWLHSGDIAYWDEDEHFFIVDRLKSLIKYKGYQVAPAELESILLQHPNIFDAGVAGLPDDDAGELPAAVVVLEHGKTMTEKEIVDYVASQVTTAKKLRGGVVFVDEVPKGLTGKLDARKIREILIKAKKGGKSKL
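Luminescence read by CCD imaging after purified firefly luciferase (10nM final) was added to substrate buffer holding 10uM D-luciferin and 10uM ATP, pH 7.5, pre-dosed with compound.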
HEK293 tox = cytotoxic compounds in HEK 293 cells. HEK 293 viability, ATP luminescence (CellTiter-Glo), 48-72 h. Potency, µM (top dose mostly 115 µM), inactives show top-dose activity change, negative = cytotoxicity, usual class: inhibitors. 6.6% of 94,000 active. AID 1345083; note: nearly all actives have a fitted effect of over 60% in size
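HEK 293 cells at 250 cells/well were exposed to compounds by pintool transfer for 48 or 72 hr at 37 degree Celsius, 5% CO2. Viability was read as ATP-coupled luminescence with CellTiter-Glo after 10 min at room temperature.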
* marks the source's active call; other numbers are inactive results; i = inactive; u = inconclusive; x = no result given; [ ] = remark or other dose. Unless noted, calls come from the whole dose curve; as a rule, active = well fitted curve in the direction sought with a large enough effect; inconclusive = small, poorly fitted or top-dose-only effect, or another doubt; inactive = no such curve, though single readings can be large; an effect the other way counts as inactive or inconclusive. Unless noted, % is set by controls: 0 for no effect and ±100 for the full control effect; potency is the fitted concentration of half-maximal effect.

SMILES	SNCA expr inhib	3T3 cytotox	SNCA viab count	hNpr1 antagonist	Luciferase inh	HEK293 tox
Cc1ccc(C(=O)NC[C@H]2C[C@@H]3CCN2C[C@@H]3c2cc(-c3ccc(F)cc3)nn2C)cc1	u	25µM*	-16%[87.6 µM]	-27%[70.6 µM]	i	25µM*
COc1cc2c(cc1Oc1ccccc1)NC(=O)C21CCN(C(=O)Cc2ccccc2)CC1	u	u	u	u	i	40µM*
CN1CCN(C(=O)Cc2c[nH]c3ncc(-c4cccc(O)c4)cc23)CC1	u	89µM*	2%[87.6 µM]	4%[70.6 µM]	u	-7%[172 µM]
CN1CCN(C(=O)Cc2c[nH]c3ncc(-c4ccsc4)cc23)CC1	4%[87.6 µM]	89µM*	12%[87.6 µM]	7%[70.6 µM]	u	-10%[172 µM]
O=S(=O)(NC[C@H]1C[C@@H]2CCN1C[C@@H]2CN1CCN(c2ncccn2)CC1)c1ccccc1	16%	i	-12%	5%	i	i
CC1=C(O)C(=O)C=C2C1=CC=C1[C@@]2(C)CC[C@@]2(C)[C@@H]3C[C@](C)(C(=O)O)CC[C@]3(C)CC[C@]12C	7.6µM*	x	22µM*	x	x	x
CN1CCN(C(=O)Cc2c[nH]c3ncc(-c4ccccc4F)cc23)CC1	6%[87.6 µM]	u	7%[87.6 µM]	3%[70.6 µM]	u	-9%[172 µM]
COc1ccc2c(c1)C1(CCN(S(=O)(=O)c3ccc(Cl)cc3)C1)C(=O)N2C (centres undefined)	-17%	-29%	-30%	-14%	i	50µM*
COc1ccccc1N1CCN(C[C@H]2CN3CC[C@H]2C[C@@H]3CNC(=O)Nc2cccc(SC)c2)CC1	u	u	-1%	-1%	i	u
Nc1ncccc1CN1C[C@H](c2ccc3c(c2)OCO3)[C@@H]2[C@H]1C1CCN2CC1	4%	-9%	-11%	-1%	i	0%
O=C(Nc1ccc2n(c1=O)C[C@H]1C[C@@H]2CN(Cc2ccc(F)cc2)C1)c1cccs1	u	u	u	u	u	25µM*
COc1ccc(NC(=O)NC[C@H]2C[C@@H]3CCN2C[C@@H]3c2cc(-c3ccccc3Br)nc(C)n2)cc1	u	u	-15%	-5%	i	79µM*
Cc1cccc(OCC(=O)N2CC(N(Cc3ccncc3)CC(C)C)C2)c1	-1%	-28%	-11%	x	x	u
Cc1nc(-c2cccs2)cc([C@H]2CN3CC[C@H]2C[C@@H]3COC(=O)Nc2cccc(C(F)(F)F)c2)n1	u	u	u	u	i	11µM*
Cn1nc(-c2cccs2)cc1[C@H]1CN2CC[C@H]1C[C@@H]2COC(=O)Nc1cccc(C(F)(F)F)c1	-16%	-3%	4%	1%	i	0%
Cc1ccsc1C(=O)N1[C@H]2CC[C@@H]1c1cnc(-c3ccccc3)nc1C2	-21%	u	-6%	x	x	10µM*
COc1ccc2c(c1)C1(CCN(C(=O)COc3ccc(Cl)cc3)C1)C(=O)N2C (centres undefined)	2%	u	-9%	-19%	28µM*	-21%
COc1ccc(-c2cc([C@H]3CN4CC[C@H]3C[C@@H]4CNC(=O)NC3CCCCC3)n(C)n2)cc1	-2%	89µM*	-3%	-1%	i	u
O=C1N(c2ccccn2)C[C@H]2CN(Cc3ccccc3)CCN12	34%[87.6 µM]	-12%[138 µM]	0%[87.6 µM]	-21%[70.6 µM]	20µM*	-7%[172 µM]
COc1cc2c(cc1Oc1ccccc1)NC(=O)C21CCN(C(=O)c2ccccc2)CC1	u	u	u	u	i	u
COc1ccc(NC(=O)NC[C@H]2C[C@@H]3CCN2C[C@@H]3c2cc(-c3ccc(OC)c(OC)c3)nn2C)cc1	12%	u	0%	8%	i	u
Cc1nc(-c2ccccc2)cc([C@H]2CN3CC[C@H]2C[C@@H]3CNC(=O)NC(C)C)n1	-8%[87.6 µM]	u	-12%[87.6 µM]	-7%[70.6 µM]	i	u
CCOC(=O)[C@H]1CN(C(=O)OCC(C)C)[C@]2(C)C(=O)N(CC3CC3)c3ccccc3[C@H]12	u	u	-24%[23.9 µM]	x	x	u
O=C1NC2(CCN(Cc3ccncc3)C2)Oc2ccccc21 (centres undefined)	23%[87.6 µM]	-19%[138 µM]	8%[87.6 µM]	0%[70.6 µM]	i	-13%[172 µM]
CCOC(=O)[C@@H]1[C@H]2c3ccccc3N(CCOC)C(=O)[C@H]2N(C(=O)C2CCC2)[C@@H]1c1ccccc1	x	u	x	x	x	50µM*
SMILES	SNCA expr inhib	3T3 cytotox	SNCA viab count	hNpr1 antagonist	Luciferase inh	HEK293 tox
O=C1NC2(CCCN(Cc3ccncc3)C2)COc2ccccc21 (centres undefined)	-18%[87.6 µM]	32µM*	-9%[87.6 µM]	-18%[70.6 µM]	i	71µM*
COc1cc2c(cc1Oc1ccccc1)NC(=O)C21CCN(C(=O)c2ccnn2C)CC1	u	u	-14%[87.6 µM]	u	i	71µM*
C=CCN1C[C@@H]2CN(S(=O)(=O)c3cccnc3)C[C@]2(C(=O)O)C1	u	1%	2%	-1%	i	1%
COc1cc2c(cc1OCc1ccccc1)NC(=O)C21CCN(c2ncc(F)cn2)CC1	-3%[87.6 µM]	u	-21%[87.6 µM]	-21%[70.6 µM]	i	-25%[172 µM]
O=C(NC[C@H]1C[C@@H]2CCN1C[C@@H]2CN1CCC(Cc2ccccc2)CC1)Nc1ccccc1	u	u	1%	-1%	i	32µM*
O=C(C1CCC1)N1[C@H]2CC[C@@H]1c1cnc(-c3ccccc3)nc1C2	-23%	-21%	-3%	u	i	u
CCOC(=O)[C@@H]1[C@H]2c3ccccc3N(CCOC)C(=O)[C@H]2N(C(=O)CC(C)C)[C@@H]1c1ccccc1	x	u	x	x	x	40µM*
COc1cc2c(cc1OC1CCCC1)NC(=O)C21CCN(c2ccnc(C)n2)CC1	u	79µM*	-15%[87.6 µM]	-10%[70.6 µM]	i	u
O=C(NCc1ccncc1)C1CNCC12CCOCC2 (centres undefined)	-7%	0%	4%	-1%	i	i
COc1ccc(C(=O)NC[C@H]2C[C@@H]3CCN2C[C@@H]3c2cc(-c3ccc(F)cc3)nn2C)cc1	-4%	u	0%	0%	i	u
COc1ccc(OC)c(S(=O)(=O)NC[C@H]2C[C@@H]3CCN2C[C@@H]3c2cc(-c3ccc(F)cc3)nn2C)c1	u	u	u	-20%	i	28µM*
COc1cc2c(cc1Oc1ccccc1)NC(=O)C21CCN(C(=O)c2cccc(O)c2)CC1	u	u	u	-17%	i	45µM*
